Data: PubChem BioAssay
Activity calls are given as the source filed them.

Columns and labels:
Albumin (Bos taurus) = Albumin (Bos taurus) (UniProt P02769); assay: bovine serum albumin binders on microarray, profiling panel, artefact control for SMM control protein annotation, biochemical, small-molecule microarray, Alexa647 label, 635/667 nm fluorescence (AID 1118); conditions: BSA-A647 binding, fluorescence 635 nm, higher = more signal;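 further: score merges 667 nm emission intensity and signal-to-noise per printed compound spot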
[1] = small-molecule microarray binders of probe aXIP, primary screen, biochemical, NeuroSMM set, 635/667 nm fluorescence (AID 1119); conditions: higher = more signal, called active from +8 up or from −8 down;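 further: probe is the protein aXip251-270 applied at 1 µg/mL to compound-printed slides; binding of probe to printed compounds measured as 667 nm fluorescence plus signal to noise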
[2] = small-molecule binders of probe aNOTCH3, primary screen, biochemical, small-molecule microarray, 635/667 nm fluorescence (AID 1120); conditions: higher = more signal;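 further: probe is a biotin-tagged antibody raised against NOTCH3 rather than NOTCH3 protein; score merges spot fluorescence near 667 nm with spot signal to noise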
[3] = small-molecule binders of probe aNOTCH2, primary screen, biochemical, small-molecule microarray, 635/667 nm fluorescence (AID 1121); conditions: higher = more signal;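 further: score merges feature fluorescence read at 667 nm with its signal to noise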
[4] = biological target: Carbonic anhydrase 2 (Homo sapiens) (UniProt P00918); assay: CAII small-molecule binders, profiling panel, biochemical, small-molecule microarray, Alexa647-labelled CAII (AID 1122); conditions: CAII-A647 binding fluorescence, higher = more signal
[5] = COS7 lysate on small-molecule microarray, probe aHis, 635 nm (AID 1123); conditions: COS7 cell lysate, fluorescence, higher = more signal;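 further: z-score combines 667nm fluorescence intensity with signal-to-noise per printed compound spot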
[6] = compound binding in COS7 lysate, probe aLAP1, primary screen, cell lysate, small-molecule microarray (AID 1124); conditions: probe aLAP1, fluorescence, higher = more signal;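 further: lysate comes from COS7 cells expressing LAP1 and is applied at 0.3 µg/mL; score merges spot fluorescence near 667 nm with signal-to-noise over triplicate slides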
Sam68 (KHDRBS1) = assay: Sam68 small-molecule binders, primary screen, biochemical, small-molecule microarray, 635 nm fluorescence (AID 1125); conditions: small-molecule microarray binding, higher = more signal;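 further: score merges 667 nm channel intensity with signal to noise over triplicate slides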
[7] = test system: Chordin-like protein 2 (CHRDL2); assay: CHRDL2 small-molecule binders, primary screen, biochemical, small-molecule microarray, 635 nm fluorescence (AID 1126); conditions: small-molecule microarray binding, fluorescence 635 nm; higher = more signal;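 further: printed compound slides probed with Chrdl2 protein at 4 µg/mL for 1 h at 4 C; score merges 667 nm emission intensity with signal to noise over three replicate slides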
[8] = biological target: Concanavalin-A (Canavalia ensiformis) (UniProt P02866); assay: ConA small-molecule binders, primary screen, artefact control for SMM control protein annotation, biochemical, small-molecule microarray, Alexa647 label, 635 nm (AID 1127); conditions: ConA-A647 binding fluorescence, higher = more signal;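 further: z combines 667 nm emission intensity with signal-to-noise across three replicate slides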
[9] = anti-His antibody binders, primary screen, artefact control for SMM control protein annotation, biochemical, small-molecule microarray, 635 nm fluorescence (AID 1128); conditions: anti-His Alexa647 antibody binding, higher = more signal;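 further: score merges feature fluorescence with signal-to-noise for each printed compound spot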
[10] = test system: Human papillomavirus type 1a E7 protein (residues 1-88); assay: HPV1a E7 small-molecule binders, primary screen, biochemical, small-molecule microarray, residues 1-88, 635 nm (AID 1129); conditions: small-molecule microarray binding, fluorescence 635 nm; higher = more signal
[11] = biological target: Focal adhesion kinase 1 (Homo sapiens) (UniProt Q05397); assay: small-molecule microarray binders of FAK, primary screen, biochemical, 635/667 nm fluorescence, BSA, DTT (AID 1130); conditions: PTK2 binding, 635 nm fluorescence, higher = more signal;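 further: composite of spot emission at 667 nm and signal to noise over triplicate slides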
[12] = test system: Fibrinogen (Alexa647-labelled); assay: fibrinogen binders on compound microarrays, profiling panel, artefact control for SMM control-protein annotation, biochemical, small-molecule microarray, 635/667 nm fluorescence (AID 1131); conditions: fibrinogen-A647 binding fluorescence, higher = more signal;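 further: z-score merges 667 nm fluorescence with per-spot signal-to-noise over triplicate slides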
[13] = biological target: Follistatin (Homo sapiens) (UniProt P19883); assay: follistatin binders on small-molecule microarrays, primary screen, biochemical, small-molecule microarray, 635/667 nm fluorescence (AID 1132); conditions: FST binding, 635 nm fluorescence, higher = more signal
[14] = biological target: Fibroblast growth factor 2 (Homo sapiens) (UniProt P09038); assay: FGF2 binders on small-molecule microarrays, primary screen, biochemical, small-molecule microarray, 635/667 nm fluorescence (AID 1133); conditions: small-molecule microarray binding, FGF2, fluorescence 635/667; higher = more signal
[15] = mitochondrial membrane potential change in A549 cells, profiling panel, cell-based, JC-1 fluorescence, basal, 24 h, 100 nL (AID 1138); conditions: higher = more signal;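 further: A549 lung adenocarcinoma cells under basal conditions with no added stimulus; test concentration not given here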
Lefty1 = Lefty1 binders on small-molecule microarrays, primary screen, biochemical, small-molecule microarray, 635/667 nm fluorescence (AID 1139); conditions: small-molecule microarray binding, fluorescence 635/667; higher = more signal
[16] = test system: wheat germ agglutinin (Triticum aestivum), Alexa647-labelled; assay: wheat germ agglutinin binders on compound microarrays, profiling panel, artefact control for SMM control-protein annotation, biochemical, small-molecule microarray, 635/667 nm fluorescence (AID 1140); conditions: WGA-A647 binding, 635 nm fluorescence, higher = more signal;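 further: score merges 667 nm feature emission with signal to noise over triplicate slides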
[17] = biological target: Luciferin 4-monooxygenase (Photinus pyralis) (UniProt P08659); assay: firefly luciferase enzyme inhibitors, primary screen, biochemical, luminescence, purified enzyme, 2006 set (AID 1141); conditions: SteadyGlo luminescence, 30 min, higher = more signal, called active from +8 up or from −8 down;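 further: cell-free assay with purified firefly luciferase at 100 ng per well in PBS; test concentration not given here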
Chain of Luciferin 4-monooxygenase (Photinus pyralis) (P08659 whole entry, looked up): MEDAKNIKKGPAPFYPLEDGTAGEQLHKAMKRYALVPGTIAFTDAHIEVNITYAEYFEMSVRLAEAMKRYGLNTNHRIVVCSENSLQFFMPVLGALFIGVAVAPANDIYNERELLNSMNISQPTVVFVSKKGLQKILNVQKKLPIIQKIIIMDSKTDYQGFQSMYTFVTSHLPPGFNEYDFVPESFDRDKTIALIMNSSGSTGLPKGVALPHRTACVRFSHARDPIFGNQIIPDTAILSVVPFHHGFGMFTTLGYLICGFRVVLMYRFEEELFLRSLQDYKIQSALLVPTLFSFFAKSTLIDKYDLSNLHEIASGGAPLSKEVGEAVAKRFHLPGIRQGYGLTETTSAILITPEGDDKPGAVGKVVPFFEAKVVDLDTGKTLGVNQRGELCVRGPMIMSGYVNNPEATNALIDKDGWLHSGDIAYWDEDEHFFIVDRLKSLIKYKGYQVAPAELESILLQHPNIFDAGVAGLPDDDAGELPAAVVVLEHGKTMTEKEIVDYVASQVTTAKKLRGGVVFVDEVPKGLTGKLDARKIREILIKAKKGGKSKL

Chain of Focal adhesion kinase 1 (Homo sapiens) (Q05397 whole entry, looked up): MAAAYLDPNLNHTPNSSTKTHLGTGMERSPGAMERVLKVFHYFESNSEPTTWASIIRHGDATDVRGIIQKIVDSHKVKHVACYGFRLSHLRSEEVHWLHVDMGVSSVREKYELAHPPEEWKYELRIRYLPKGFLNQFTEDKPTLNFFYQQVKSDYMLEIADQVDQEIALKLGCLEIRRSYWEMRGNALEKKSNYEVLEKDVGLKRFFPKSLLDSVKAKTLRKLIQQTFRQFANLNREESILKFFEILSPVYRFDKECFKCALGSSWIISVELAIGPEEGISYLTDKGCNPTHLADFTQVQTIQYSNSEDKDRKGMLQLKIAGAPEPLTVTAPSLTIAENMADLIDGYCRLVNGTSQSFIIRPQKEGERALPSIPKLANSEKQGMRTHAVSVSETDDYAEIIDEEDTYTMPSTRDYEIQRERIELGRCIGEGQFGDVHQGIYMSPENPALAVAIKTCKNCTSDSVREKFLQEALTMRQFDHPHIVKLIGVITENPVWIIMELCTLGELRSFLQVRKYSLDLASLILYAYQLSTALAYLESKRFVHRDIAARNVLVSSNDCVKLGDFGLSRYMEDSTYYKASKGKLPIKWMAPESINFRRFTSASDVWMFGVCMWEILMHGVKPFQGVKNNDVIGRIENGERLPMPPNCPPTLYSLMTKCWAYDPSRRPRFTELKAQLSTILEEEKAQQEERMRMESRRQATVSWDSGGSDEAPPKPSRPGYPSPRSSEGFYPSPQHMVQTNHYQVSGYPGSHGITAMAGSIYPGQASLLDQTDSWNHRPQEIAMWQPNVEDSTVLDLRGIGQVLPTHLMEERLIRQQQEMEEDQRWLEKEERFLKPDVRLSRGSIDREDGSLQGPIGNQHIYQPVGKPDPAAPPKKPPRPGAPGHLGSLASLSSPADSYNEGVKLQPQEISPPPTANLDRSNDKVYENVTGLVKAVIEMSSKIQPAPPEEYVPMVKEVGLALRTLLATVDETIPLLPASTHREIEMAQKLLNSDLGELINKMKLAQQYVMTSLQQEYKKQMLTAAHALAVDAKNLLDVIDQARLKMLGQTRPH
Chain of Albumin (Bos taurus) (P02769 whole entry, looked up): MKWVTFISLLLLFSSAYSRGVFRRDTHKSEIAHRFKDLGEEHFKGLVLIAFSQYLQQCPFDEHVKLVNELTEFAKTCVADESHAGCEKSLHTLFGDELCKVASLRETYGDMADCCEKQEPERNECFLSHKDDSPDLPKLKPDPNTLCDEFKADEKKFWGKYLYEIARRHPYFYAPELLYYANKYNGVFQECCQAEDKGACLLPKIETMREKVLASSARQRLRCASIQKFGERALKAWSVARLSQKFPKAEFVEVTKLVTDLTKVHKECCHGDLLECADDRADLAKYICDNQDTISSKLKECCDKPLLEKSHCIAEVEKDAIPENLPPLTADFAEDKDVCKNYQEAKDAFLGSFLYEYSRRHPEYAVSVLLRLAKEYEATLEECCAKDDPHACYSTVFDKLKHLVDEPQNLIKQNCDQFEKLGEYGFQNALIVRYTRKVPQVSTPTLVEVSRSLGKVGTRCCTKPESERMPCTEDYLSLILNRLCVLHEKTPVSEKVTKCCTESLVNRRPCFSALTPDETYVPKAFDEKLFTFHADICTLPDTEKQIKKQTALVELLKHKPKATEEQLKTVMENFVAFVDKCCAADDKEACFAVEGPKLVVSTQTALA
Chain of Fibroblast growth factor 2 (Homo sapiens) (P09038 whole entry, looked up): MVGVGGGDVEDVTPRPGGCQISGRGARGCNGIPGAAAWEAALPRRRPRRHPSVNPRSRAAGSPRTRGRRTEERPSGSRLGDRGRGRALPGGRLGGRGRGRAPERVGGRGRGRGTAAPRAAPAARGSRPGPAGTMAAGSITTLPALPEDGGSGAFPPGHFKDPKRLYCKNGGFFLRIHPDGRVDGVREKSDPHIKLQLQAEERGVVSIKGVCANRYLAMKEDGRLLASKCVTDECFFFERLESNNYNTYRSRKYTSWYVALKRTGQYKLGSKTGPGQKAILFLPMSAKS
Chain of Concanavalin-A (Canavalia ensiformis) (P02866 whole entry, looked up): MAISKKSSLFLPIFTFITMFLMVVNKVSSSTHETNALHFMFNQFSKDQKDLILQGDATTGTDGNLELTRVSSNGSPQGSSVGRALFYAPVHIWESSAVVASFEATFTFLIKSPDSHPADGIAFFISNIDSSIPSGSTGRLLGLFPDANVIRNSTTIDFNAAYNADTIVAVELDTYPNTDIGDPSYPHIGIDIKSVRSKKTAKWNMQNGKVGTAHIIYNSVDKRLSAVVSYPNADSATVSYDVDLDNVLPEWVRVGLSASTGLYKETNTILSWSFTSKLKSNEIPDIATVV
Chain of Follistatin (Homo sapiens) (P19883 whole entry, looked up): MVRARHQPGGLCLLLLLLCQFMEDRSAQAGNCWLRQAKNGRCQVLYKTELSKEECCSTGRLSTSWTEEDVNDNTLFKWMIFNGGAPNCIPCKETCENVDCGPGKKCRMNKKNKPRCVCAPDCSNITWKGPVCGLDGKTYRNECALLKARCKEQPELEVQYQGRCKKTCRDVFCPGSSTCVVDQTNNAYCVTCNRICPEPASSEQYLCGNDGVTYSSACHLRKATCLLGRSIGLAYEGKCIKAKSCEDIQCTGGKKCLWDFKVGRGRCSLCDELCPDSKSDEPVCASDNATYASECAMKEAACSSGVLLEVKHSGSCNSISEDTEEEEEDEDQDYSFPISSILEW

| SMILES | composite z-score (Albumin (Bos taurus)) | composite Z-score [1] | composite z-score [2] | composite z-score [3] | composite z-score [4] | composite z-score [5] | composite z-score [6] | composite z-score (Sam68 (KHDRBS1)) | composite z-score [7] | composite z-score [8] | composite z-score [9] | composite z-score [10] | composite z-score [11] | composite z-score [12] | composite z-score [13] | composite z-score [14] | z-score [15] | composite z-score (Lefty1) | composite z-score [16] | z-score [17] |
| --- | --- | --- | --- | --- | --- | --- | --- | --- | --- | --- | --- | --- | --- | --- | --- | --- | --- | --- | --- | --- |
| CC(=O)NCCCC[C@@H]1NC(=O)[C@@H]2C[C@H](C(=O)NCc3ccc(F)cc3)[C@H](c3cccc(OCCO)c3)N2C1=O | 0.188 | 0.328 (inactive) | -0.226 | 0.0383 | 0.659 | 1.07 | 0.19 | 0.506 | 0.174 | 0.474 | 1.6 | 0.308 | -0.135 | 0.371 | 1.3 | 1.7 | 1.25 | 0.115 | -0.087 | -0.425 (inactive) |
| CC(C)[Si](OCCCNS(=O)(=O)c1ccc(Br)cc1)(C(C)C)C(C)C | 0.406 | -0.495 (inactive) | 0.107 | -0.0877 | 0.0774 | 0.468 | 0.194 | 1.33 | 0.29 | 1.08 | 0.479 | 1.04 | 0.339 | 0.348 | 0.928 | 0.828 | -0.87 | 0.513 | 0.622 | -1.22 (inactive) |
| Cc1ccc(S[C@]2(C(=O)NC(C)C)CC(=O)N(C3Cc4ccccc4C3)[C@@H]2c2ccc(CO)cc2)cc1 | 0.451 | 0.52 (inactive) | -0.409 | -0.205 | 0.81 | 1.86 | 0.123 | -0.0334 | -1.2 | 1.16 | 2.13 | 0.627 | 0.447 | 0.686 | 0.34 | -0.438 | 0.186 | 0.123 | 0.923 | 0.187 (inactive) |
| CC(C)(C)OC(=O)CC[C@]1(C(=O)N2CCCCC2)N=C(c2ccc(OCCCO)cc2)O[C@H]1c1ccccc1 | 0.806 | -0.0084 (inactive) | 0.261 | -0.127 | 0.741 | 2.94 | 0.708 | 1.28 | 0.261 | 1.13 | 1.81 | 1.2 | 0.717 | 0.985 | 1.24 | 1.15 | 1.98 | 1.01 | 1.27 | -2.85 (inactive) |
| C=CCOC(=O)[C@@H]1[C@H]2C(=O)O[C@H](c3ccccc3)[C@H](c3ccccc3)N2[C@H](c2ccc(OCCOC(=O)[C@H]3C[C@H]4C(=O)N[C@@H](CCCCNC(C)=O)C(=O)N4[C@H]3c3ccc(O)cc3)cc2)[C@@]12C(=O)Nc1ccc(I)cc12 | -0.239 | 0.396 (inactive) | 0.0222 | -0.0662 | 0.374 | 0.877 | 0.278 | 1.28 | 1.15 | 0.499 | 1.21 | 0.894 | -0.145 | 0.852 | 1.08 | 1.7 | -0.815 | 1.08 | 0.115 | -0.608 (inactive) |
| CC(C)C[C@@H]1NC(=O)[C@H]2C[C@@H](C(=O)NCCCCCC[N+](C)(C)C)[C@@H](c3ccc(O)cc3)N2C1=O | 0.34 | 0.448 (inactive) | -0.126 | -0.164 | 0.717 | 0.439 | 0.102 | -0.907 | 0.362 | 0.452 | 2.28 | -0.194 | -0.188 | -1.44 | 1.16 | 0.839 | -0.603 | 0.467 | 0.952 | 0.779 (inactive) |
| Cc1ccc(S(=O)(=O)N[C@H]2COC(=O)CC=C[C@H](C)COC(=O)N[C@@H](C)C(=O)CC=C[C@@H]2C)cc1 | -0.0363 | -1.01 (inactive) | -0.178 | -0.145 | -0.461 | -0.43 | -0.314 | 0.269 | 1.52 | 0.152 | -0.45 | -0.368 | -0.502 | -0.446 | 0.953 | 1.43 | 0.204 | 1.65 | -0.557 | -0.537 (inactive) |
| COC(=O)C[C@H]1O[C@]2(C(=O)N(C)c3ccccc32)[C@@H](C)[C@@H]1[Si](C)(C)c1ccc(OC)cc1 | 0.163 | -0.211 (inactive) | 0.0185 | -0.135 | 0.158 | 0.342 | 0.494 | 0.567 | 0.291 | 0.598 | 0.284 | 0.824 | 0.0035 | 0.728 | 0.328 | 0.792 | 0.569 | 1.33 | 0.332 | -0.274 (inactive) |
| CN1C(=O)C2C=CC(C(O)c3ccc(N(C)C)cc3)N(Nc3ccc([N+](=O)[O-])cc3[N+](=O)[O-])C2C1=O (stereo not given) | 0.944 | -0.399 (inactive) | 0.586 | 0.0683 | 0.729 | 2.72 | 1.4 | 1.21 | 0.556 | 0.884 | 1.54 | 1.23 | 0.171 | 1.01 | 1.26 | -0.0151 | 0.469 | -0.375 | 1.24 | -1.2 (inactive) |
| O=C1OCCC/C=C\[C@H]2OC34C=CCN(CCN5CCOCC5)C(=O)[C@H]3N(CCCCCO)C(=O)[C@@H]4C12 (stereo not given in full) | -1.22 | 1.39 (inactive) | -0.246 | -0.162 | 0.816 | -0.687 | -0.401 | -0.369 | -1.15 | -0.167 | -0.265 | -2.02 | -1.29 | -1.25 | -0.267 | -0.821 | -0.203 | -0.84 | -0.858 | 0.32 (inactive) |
| COC(=O)C1=CC(c2ccc(CO)cc2)=CC(c2cccs2)N(Cc2cccc(OC(F)(F)F)c2)C=C1C(=O)OC (stereo not given) | 1.09 | 0.639 (inactive) | 0.0979 | -0.101 | 0.671 | 2.76 | 0.641 | 1.34 | -0.602 | 1.18 | 2.15 | 1.23 | 0.409 | 0.97 | 0.289 | -0.316 | 1.49 | 0.0703 | 1.4 | -0.926 (inactive) |
